From PubChem BioAssay AID1159580 (chemical genetic matrix, 2015)
Hit rate of the full screen: of about 5,500 compounds, about 2,000 (36%) were called active. Inconclusive results (about 18%) are left out. Rule as the data show it: active = normalized growth mostly below about 0.91 (no sharp cut-off); inconclusive = no clear call, values can overlap the other calls; inactive = mostly above about 0.92. The list shows a part of the results. Where a SMILES comes first, the peptide text is derived from it. Bridges are numbered along the chain shown (N, C = ends). [ ]: non-standard residue; d: D form. The star is where a group is joined. Octanoyl(6-Me) = CCC(C)CCCCC(=O)*; Dab = NCC[CH](N)C(=O)O

Test: chemical genetic growth profiling, strain panel (AID 1159580);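 also: tested at 20 µM; growth read once vehicle control cultures reached saturation at 30 °C; 1 = growth at the plate median or of vehicle wells; lower values mean less growth of the strain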
Details: growth OD

Measured: normalized growth

CCC(C)CCCCC(=O)NC(CCN)C(=O)NC(C(=O)NC(CCN)C(=O)NC1CCNC(=O)C(C(C)O)NC(=O)C(CCN)NC(=O)C(CCN)NC(=O)C(CC(C)C)NC(=O)C(Cc2ccccc2)NC(=O)C(CCN)NC1=O)C(C)O (configuration not stated) ({Octanoyl(6-Me)}-[Dab]T[Dab][Dab][Dab]FL[Dab][Dab]T; lactam 4-C; configuration not given here)
inactive: S. cerevisiae deletion strains, locus YJR075W, strain HOC1, active compounds read low 0.997 | S. cerevisiae deletion strains, locus YKL009W, strain mrt4, active compounds read low 0.99 | S. cerevisiae deletion strains, locus YKL068W, active compounds read low 1 | S. cerevisiae deletion strains, locus YKL085W, strain MDH1 (second series), active compounds read low 0.998 | S. cerevisiae deletion strains, locus YKL085W, strain MDH1, active compounds read low 0.998 | S. cerevisiae deletion strains, locus YKL160W, strain elf1, active compounds read low 0.97 | S. cerevisiae deletion strains, locus YKL190W, strain CNB1, active compounds read low 0.991 | S. cerevisiae deletion strains, locus YKR001C, strain vps1, active compounds read low 0.987 | S. cerevisiae deletion strains, locus YKR026C, strain gcn3, active compounds read low 1 | S. cerevisiae deletion strains, locus YKR091W, strain srl3, active compounds read low 1.01 | S. cerevisiae deletion strains, locus YLL001W, strain dnm1, active compounds read low 0.989 | S. cerevisiae deletion strains, locus YLL026W, active compounds read low 1.02 | S. cerevisiae deletion strains, locus YLL041C, strain sdh2, active compounds read low 0.995 | S. cerevisiae deletion strains, locus YLR027C, strain aat2, active compounds read low 0.988 | S. cerevisiae deletion strains, locus YLR039C, strain RIC1, active compounds read low 1.04 | S. cerevisiae deletion strains, locus YLR058C, strain SHM2, active compounds read low 1 | S. cerevisiae deletion strains, locus YLR102C, strain apc9, active compounds read low 1.01 | S. cerevisiae deletion strains, locus YLR113W, strain HOG1, active compounds read low 0.986 | S. cerevisiae deletion strains, locus YLR221C, strain rsa3, active compounds read low 0.988 | S. cerevisiae deletion strains, locus YLR258W, strain gsy2, active compounds read low 0.978 | S. cerevisiae deletion strains, locus YLR262C, strain YPT6 (second series), active compounds read low 1.04 | S. cerevisiae deletion strains, locus YLR262C, strain YPT6, active compounds read low 1.05 | S. cerevisiae deletion strains, locus YLR268W, strain sec22, active compounds read low 1.05 | S. cerevisiae deletion strains, locus YLR320W, strain mms22, active compounds read low 0.957 | S. cerevisiae deletion strains, locus YLR330W, strain CHS5, active compounds read low 1 | S. cerevisiae deletion strains, locus YLR342W, strain FKS1 (second series), active compounds read low 0.95 | S. cerevisiae deletion strains, locus YLR342W, strain FKS1, active compounds read low 0.995 | S. cerevisiae deletion strains, locus YLR357W, strain rsc2, active compounds read low 0.968 | S. cerevisiae deletion strains, locus YLR370C, strain arc18, active compounds read low 0.979 | S. cerevisiae deletion strains, locus YLR371W, strain rom2, active compounds read low 1.01 | S. cerevisiae deletion strains, locus YLR384C, strain iki3, active compounds read low 0.981 | S. cerevisiae deletion strains, locus YLR418C, strain cdc73, active compounds read low 1.02 | S. cerevisiae deletion strains, locus YML016C, strain PPZ1, active compounds read low 0.992 | S. cerevisiae deletion strains, locus YML032C, strain rad52, active compounds read low 1.02 | S. cerevisiae deletion strains, locus YML120C, strain ndi1, active compounds read low 0.985 | S. cerevisiae deletion strains, locus YML124C, strain tub3, active compounds read low 1.01 | S. cerevisiae deletion strains, locus YMR058W, strain fet3, active compounds read low 0.984 | S. cerevisiae deletion strains, locus YMR078C, strain ctf18, active compounds read low 1.01 | S. cerevisiae deletion strains, locus YMR125W, strain sto1, active compounds read low 0.993 | S. cerevisiae deletion strains, locus YMR129W, active compounds read low 1 | S. cerevisiae deletion strains, locus YMR205C, strain PFK2, active compounds read low 0.957 | S. cerevisiae deletion strains, locus YMR223W, strain ubp8, active compounds read low 0.975 | S. cerevisiae deletion strains, locus YMR231W, strain pep5, active compounds read low 1 | S. cerevisiae deletion strains, locus YMR263W, strain SAP30, active compounds read low 1.02 | S. cerevisiae deletion strains, locus YMR307W, strain GAS1, active compounds read low 0.984 | S. cerevisiae deletion strains, locus YNL067W, strain RPL9B, active compounds read low 1.01 | S. cerevisiae deletion strains, locus YNL071W, strain lat1, active compounds read low 1.02 | S. cerevisiae deletion strains, locus YNL128W, strain TEP1, active compounds read low 0.982 | S. cerevisiae deletion strains, locus YNL153C, strain GIM3, active compounds read low 1.02 | S. cerevisiae deletion strains, locus YNL183C, strain NPR1, active compounds read low 0.944 | S. cerevisiae deletion strains, locus YNL209W, strain ssb2, active compounds read low 1 | S. cerevisiae deletion strains, locus YNL233W, strain BNI4, active compounds read low 0.992 | S. cerevisiae deletion strains, locus YNL248C, strain rpa49, active compounds read low 0.989 | S. cerevisiae deletion strains, locus YNL250W, strain rad50, active compounds read low 0.996 | S. cerevisiae deletion strains, locus YNL271C, strain bni1, active compounds read low 1.01 | S. cerevisiae deletion strains, locus YNL298W, strain CLA4, active compounds read low 0.997 | S. cerevisiae deletion strains, locus YNL307C, strain MCK1, active compounds read low 1.01 | S. cerevisiae deletion strains, locus YNL322C, strain KRE1 (second series), active compounds read low 0.976 | S. cerevisiae deletion strains, locus YNL322C, strain KRE1, active compounds read low 0.991 | S. cerevisiae deletion strains, locus YNR049C, strain mso1, active compounds read low 0.997 | S. cerevisiae deletion strains, locus YNR052C, strain pop2, active compounds read low 0.979 | S. cerevisiae deletion strains, locus YOL006C, strain TOP1, active compounds read low 0.992 | S. cerevisiae deletion strains, locus YOL012C, strain htz1 1.19 | S. cerevisiae deletion strains, locus YOL147C, strain pex11, active compounds read low 1.01 | S. cerevisiae deletion strains, locus YOR001W, strain rrp6, active compounds read low 0.97 | S. cerevisiae deletion strains, locus YOR061W, strain CKA2, active compounds read low 0.991 | S. cerevisiae deletion strains, locus YOR069W, strain VPS5, active compounds read low 1 | S. cerevisiae deletion strains, locus YOR070C, strain gyp1, active compounds read low 0.995 | S. cerevisiae deletion strains, locus YOR080W, strain dia2, active compounds read low 0.991 | S. cerevisiae deletion strains, locus YOR083W, strain WHI5, active compounds read low 0.97 | S. cerevisiae deletion strains, locus YOR106W, strain vam3, active compounds read low 0.987 | S. cerevisiae deletion strains, locus YOR136W, strain idh2, active compounds read low 1 | S. cerevisiae deletion strains, locus YOR144C, strain elg1, active compounds read low 1 | S. cerevisiae deletion strains, locus YOR184W, strain ser1, active compounds read low 1.01 | S. cerevisiae deletion strains, locus YOR231W, strain MKK1, active compounds read low 0.978 | S. cerevisiae deletion strains, locus YOR265W, strain rbl2, active compounds read low 0.986 | S. cerevisiae deletion strains, locus YOR270C, strain vph1, active compounds read low 0.963 | S. cerevisiae deletion strains, locus YOR290C, strain snf2, active compounds read low 0.963 | S. cerevisiae deletion strains, locus YOR316C, strain cot1, active compounds read low 1 | S. cerevisiae deletion strains, locus YPL051W, strain arl3, active compounds read low 0.963 | S. cerevisiae deletion strains, locus YPL055C, strain LGE1, active compounds read low 0.994 | S. cerevisiae deletion strains, locus YPL078C, strain atp4, active compounds read low 0.972 | S. cerevisiae deletion strains, locus YPL106C, strain sse1, active compounds read low 0.956 | S. cerevisiae deletion strains, locus YPL240C, strain hsp82, active compounds read low 0.981 | S. cerevisiae deletion strains, locus YPL241C, strain CIN2, active compounds read low 1 | S. cerevisiae deletion strains, locus YPL256C, strain CLN2, active compounds read low 0.994 | S. cerevisiae deletion strains, locus YPR119W, strain clb2, active compounds read low 0.999 | S. cerevisiae deletion strains, locus YPR141C, strain kar3, active compounds read low 1.01 | S. cerevisiae deletion strains, locus YPR163C, strain tif3, active compounds read low 1.02 | S. cerevisiae deletion strains, locus YPR167C, strain met16, active compounds read low 1 | S. cerevisiae deletion strains, strain wtn01, active compounds read low 1.01 | S. cerevisiae strains, strain wild type, active compounds read low 0.99
